Assay results published in PubChem BioAssay (EPA / NIEHS).
Where “and” joins values, the source holds several entries; their conditions need not be identical. Equal entries are not always repeated. A structure can be active in one record and inactive in another. Calls of active or inactive are those of the source. The calls were made as follows: active = hit-call score of the fitted dose curve at least 0.9, where 1 is the maximum; inactive = score below 0.9.

Read-out: Monocyte Chemoattractant Protein-1 (MCP1), CCL2 (gene 6347)
Assay: BSK_LPS_MCP1: BioMAP Diversity Plus: LPS Assay for Monocyte Chemoattractant Protein-1 (MCP1) Biomarker Activity (AID 2283081);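 as to AC50: co-culture stimulated with LPS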
Conditions: primary human HUVEC with PBMC; actives raise or lower the signal
Experimental: BSK_LPS is a cell-based, multiplexed-readout assay that uses umbilical vein endothelium and peripheral blood mononuclear cells, a human vascular primary cell co-culture, with measurements taken at 24 hours after chemical dosing in a 96-well plate.BSK_LPS_MCP1 is an assay component measured in the BSK_LPS assay. It measures MCP-1 antibody related to regulation of gene expression using ELISA technology.Data from the assay component BSK_LPS_MCP1 was analyzed into 1 assay endpoint. This assay endpoint, BSK_LPS_MCP1, was analyzed with bidirectional fitting relative to DMSO as the negative control and baseline of activity. Using a type of binding reporter, gain or loss-of-signal activity can be used to understand changes in the signaling as they relate to the gene CCL2. Furthermore, this assay endpoint can be referred to as a primary readout, because this assay has produced multiple assay endpoints where this one serves a signaling function. To generalize the intended target to other relatable targets, this assay endpoint is annotated to the cytokine intended target family, where the subfamily is chemotactic factor.
The levels of cell surface (or secreted, indicated by the prefix "s") biomarker endpoints were measured by ELISA. Overt cytotoxicity to cells in confluent adherent cultures (all systems other than the BT system) was assessed by measuring total protein levels using sulforhodamine B (SRB) staining in parallel cultures at the time of biomarker measurements, indicated as SRB endpoints. For proliferation assays for adherent cell types, individual cell types are cultured at sub-confluence and relative cell numbers quantified by SRB staining at time points optimized for each system (48 h: 3C and CASM3C systems; 72 h: BT and HDF3CGF systems; 96 h: SAg system). SRB was performed by staining cells with 0.1% SRB after fixation with 10% TCA and reading wells at 560 nm.Viability and proliferation of PBMC (T cells) was quantified by Alamar Blue reduction for the SAg and BT systems. For PBMC viability (referred to as PBMC Cytotoxicity within the assay endpoint names), cells were plated (75,000/well in a 96-well plate) and then chemical samples added for 1 h before addition of activators, SEB and TSST-1 (20 ng/mL final concentration each). Cells were incubated for 90 h. Then, Alamar Blue (20 uL/well) (Invitrogen, Cat DAL1100) was added for 6 h, and the plates were read with a fluorescence microplate reader at 546/580 nm (excitation/emission). For PBMC proliferation, cells were plated and activated as above but incubated for only 16 h prior to addition of Alamar Blue. Plates were read after 6 h.

Row | Structure (SMILES) | outcome | AC50
1 | FC(F)(F)C(F)(F)C(F)(F)C(F)(F)C(F)(F)C(F)(F)CC1CO1 (stereo not given) | inactive | 
2 | FC(F)(F)C(F)(F)CNCC(F)(F)C(F)(F)F | inactive | 
3 | CCN(CC)c1ccc2c(C)cc(=O)oc2c1 | inactive | 
4 | FC(F)(F)C(F)(F)C(F)(F)CI | inactive | 
5 | N=C(N)C(F)(F)C(F)(F)C(F)(F)C(F)(F)C(F)(F)C(F)(F)C(F)(F)F | inactive | 45.8 µM (active)
6 | CCCCCCC(C)OC(=O)CCCCC(=O)OC(C)CCCCCC (stereo not given) | inactive | 
7 | CCCCCCCCC(F)(F)C(F)(F)C(F)(F)C(F)(F)C(F)(F)C(F)(F)F | inactive | 
8 | FC(F)(F)C(F)(F)C(F)(F)C(F)(F)C(F)(F)C(F)(F)C(F)(F)C(F)(F)CCS | inactive | 
9 | FC(F)(F)C(F)(F)C(F)(F)N(C(F)(F)C(F)(F)C(F)(F)F)C(F)(F)C(F)(F)C(F)(F)F | inactive | 
10 | C=CC(=O)OCC(F)(F)C(F)(F)C(F)(F)C(F)(F)COC(=O)C=C |  | 17.3 µM (active) and 19.4 µM (active)
11 | CC(=O)Nc1ccc(N=Nc2cc(C)ccc2O)cc1 | inactive | 
12 | FC1CC(F)(F)C(F)(F)C1(F)F (stereo not given) | inactive | 
13 | C#C[C@]1(O)CC[C@H]2[C@@H]3CCc4cc(OC)ccc4[C@H]3CC[C@@]21C |  | 0.0185 µM (active)
14 | O=S(=O)(OCC(F)F)C(F)(F)F | inactive | 
15 | O=C(O)C(F)(F)C(F)(F)C(F)(F)F | inactive | 
16 | Oc1ccc(Nc2ccccc2)cc1 | inactive | 
17 | O=C(O)C(F)(F)C(F)(F)C(F)F | inactive | 
18 | CCCCNc1ccccc1 | inactive | 
19 | CCCCCCOC(=O)c1ccccc1O | inactive | 40.6 µM (active)

Row | Structure (SMILES) | outcome | AC50
20 | FC(F)(I)C(F)(F)C(F)(F)C(F)(F)I | inactive | 
21 | CCO[Si](CCC(F)(F)C(F)(F)C(F)(F)C(F)(F)C(F)(F)C(F)(F)F)(OCC)OCC | inactive | 
22 | O=C(Cl)C(F)(F)C(F)(F)C(F)(F)C(F)(F)C(F)(F)C(F)(F)C(F)(F)C(F)(F)F |  | 45.7 µM (active) and 47.4 µM (active) and 54.8 µM (active)
23 | O=C(O)C(F)(F)C(F)(F)C(F)(F)C(F)(F)C(F)(F)C(F)(F)C(F)(F)C(F)(F)C(F)(F)C(F)F |  | 41.1 µM (active) and 44.3 µM (active)
24 | FC(F)(F)C(F)(F)C(F)(F)C(F)(F)C(F)(F)C(F)(F)C(F)(F)I | inactive | 
25 | O=C(O)C(F)(OC(F)(F)C(F)(OC(F)(F)C(F)(OC(F)(F)C(F)(F)C(F)(F)F)C(F)(F)F)C(F)(F)F)C(F)(F)F (stereo not given) | inactive | 
26 | OCC(F)(F)C(F)(F)C(F)(F)F | inactive | 
27 | CCc1ccc(C(c2ccc(CC)cc2)C(Cl)Cl)cc1 |  | 31.4 µM (active)
28 | C=CC(F)(F)C(F)(F)C(F)(F)C(F)(F)C(F)(F)C(F)(F)C(F)(F)C(F)(F)C=C | inactive | 
29 | OCCCC(F)(F)C(F)(F)C(F)(F)F | inactive | 
30 | OCCCC(F)(F)C(F)(F)C(F)(F)C(F)(F)C(F)(F)C(F)(F)C(F)(F)F |  | 44.7 µM (active) and 44.2 µM (active)
31 | FC(F)(F)C(F)(F)C(F)(F)C(F)(F)C(F)(F)C(F)(F)C(F)(F)C(F)(F)F | inactive | 
32 | CCCCCCCCCCCCCCCC[N+](C)(C)Cc1ccccc1 |  | 11.4 µM (active)
33 | COC(=O)CCC(F)(F)C(F)(F)C(F)(F)C(F)(F)F | inactive | 
34 | O=C(O)C(F)(F)C(F)(F)C(F)(F)C(F)(F)F | inactive | 
35 | C=CC(F)(F)C(F)(F)C(F)(F)C(F)(F)C(F)(F)C(F)(F)C(F)(F)C(F)(F)F | inactive | 
36 | C=CC/C=C/C/C=C/C/C=C/C | inactive | 
37 | C=C(C)C(=O)OCCC(F)(F)C(F)(F)C(F)(F)C(F)(F)C(F)(C(F)(F)F)C(F)(F)F | inactive | 
38 | CS(C)(=O)=O | inactive | 
